Results: publication PMC7819943, “Rice protein-binding microarrays: a tool to detect cis-acting elements near promoter regions in rice”
Whole data set: some 39,000 sequences, median “fluorescence intensity (a.u.)” near 4,300, cut for the highest 2% near 39,000. Many of the other results were omitted from the sample, so the highest values are more common in it than they were.

target: T1, OsSMF1 (Oryza sativa, UniProt Q6ZLB0 1-436); assay: protein-binding microarray (RPBM); PBS, 2% BSA, 51.3 ng/ul salmon testes DNA, 50 uM zinc acetate, 200 nM TF, 25 C, 1 h; high values mean tight binding; details: protein: recombinant; tags: N-terminal polyhistidine and DsRed monomer fusion (pET32a); chain copies: 2; label: CyDye5-dUTP incorporated in the synthesized complementary strand; 3' TTTTT single-stranded linker to array surface; dsDNA, one strand shown
T1 sequence: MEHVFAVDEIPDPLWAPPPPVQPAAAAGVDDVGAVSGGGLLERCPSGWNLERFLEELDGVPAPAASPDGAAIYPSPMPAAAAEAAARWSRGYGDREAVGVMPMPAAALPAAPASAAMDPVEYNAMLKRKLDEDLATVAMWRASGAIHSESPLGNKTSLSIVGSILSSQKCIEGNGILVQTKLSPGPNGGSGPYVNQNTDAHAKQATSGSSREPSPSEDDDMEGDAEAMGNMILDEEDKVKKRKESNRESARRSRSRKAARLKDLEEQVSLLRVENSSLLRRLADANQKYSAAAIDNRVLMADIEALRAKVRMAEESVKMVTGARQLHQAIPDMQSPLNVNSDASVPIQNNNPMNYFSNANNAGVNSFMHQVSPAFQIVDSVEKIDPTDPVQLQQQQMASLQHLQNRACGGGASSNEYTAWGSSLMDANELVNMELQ
Summary of the method: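 Transcription factors were each fused at the N-terminus to a polyhistidine tag plus DsRed and expressed in E. coli BL21-CodonPlus before Ni–NTA purification. Binding to a double-stranded custom Agilent array was carried out with 200 nM protein at 25 °C for 1 h in PBS, 2% BSA, salmon testes DNA and 50 µM zinc acetate. The binding signal is per-feature fluorescence intensity, in arbitrary units, on an Axon 4000B scanner.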

Row | Sequence | binding signal
1 | TCTCGCCTACCACCAAGCTCATCTCGTTTCGTTAGCTACCCGGAGTCACCTAGTGCAG | 41600 fluorescence intensity (a.u.)
2 | CCATTCCCAAAAGCAAAGCGAACCTAAGCTCGCTTCGTCTCGGAGTCACCTAGTGCAG | 21000 fluorescence intensity (a.u.)
3 | GGCCAGCCGTGTAGGCGGAGGCACCACTCGGCGGCGACGGCGGAGTCACCTAGTGCAG | 49900 fluorescence intensity (a.u.)
4 | TTTGGTTAGTGAATTTAGCTATCCTCTCCTTGACTTCCTACGGAGTCACCTAGTGCAG | 3660 fluorescence intensity (a.u.)
5 | AATGGACCACCGTTAGTCCACCAGTCAGCCAACCAATGGCCGGAGTCACCTAGTGCAG | 3360 fluorescence intensity (a.u.)
6 | GCGAGCTCCTGGAGGCGGCGAGGGCGCCGGAGTTCGCGGGCGGAGTCACCTAGTGCAG | 37200 fluorescence intensity (a.u.)
7 | TTAATACAAATCCGTTGCATCACACGAGTCATATGCTAGTCGGAGTCACCTAGTGCAG | 5010 fluorescence intensity (a.u.)
8 | GAAAGGGATGGCTCACTTGAAACGTACTGCTCCCTGCCCCCGGAGTCACCTAGTGCAG | 3160 fluorescence intensity (a.u.)
9 | AATGCTGCAATTTCTCGTTGACTAGACTTCACATGCAGCTCGGAGTCACCTAGTGCAG | 5400 fluorescence intensity (a.u.)
10 | GCGGCCTATTGTTAGCGAGGAGTCACCCAGATTCTTCTCCCGGAGTCACCTAGTGCAG | 6870 fluorescence intensity (a.u.)
11 | GTTCGCCGTGGATTTCTTTTCTTGCGTCAGTGATACTGATCGGAGTCACCTAGTGCAG | 5040 fluorescence intensity (a.u.)
12 | AAACAAAGTGGCACAGATAAAATGGAACATAGAAGTGGCACGGAGTCACCTAGTGCAG | 40700 fluorescence intensity (a.u.)
13 | TCTGTACCAAACTCAATTTTAGAATTCAGAGATCCAATAACGGAGTCACCTAGTGCAG | 40000 fluorescence intensity (a.u.)
14 | CCGCTCCGCCTACTCTGGCCACGCGCTGACGCCGCGTCCCCGGAGTCACCTAGTGCAG | 7060 fluorescence intensity (a.u.)
15 | TTTCTGCGCTACGTGCTCGCCATGTCGTCCTCGTCACAAACGGAGTCACCTAGTGCAG | 5120 fluorescence intensity (a.u.)
16 | CCGTCGACTCTGTGCCACGTCCTGTTGCTCGTCGGATTCCCGGAGTCACCTAGTGCAG | 14000 fluorescence intensity (a.u.)
17 | TTAGATGAAACCACGATTTGTCAAAATGCATCCAAAACTTCGGAGTCACCTAGTGCAG | 43100 fluorescence intensity (a.u.)
18 | GGTGATTGCATTTGCTGATGTCAGGTATGCCTATTATATTCGGAGTCACCTAGTGCAG | 14700 fluorescence intensity (a.u.)
19 | TTATATATCCCTGATAGCTGATTAGTTGGCACATCAGCATCGGAGTCACCTAGTGCAG | 3210 fluorescence intensity (a.u.)
20 | GTGGAGTGCGGTGGACGGAGCGGCGGGGCGGGGCGGTCAGCGGAGTCACCTAGTGCAG | 6720 fluorescence intensity (a.u.)
21 | CTCTCAAAATATTCGGATGTAATTTTAGTCGCACAAACATCGGAGTCACCTAGTGCAG | 39200 fluorescence intensity (a.u.)
22 | AGAAGTATTTCTGCGTCATTGTTGGAAATTATATTTCTAGCGGAGTCACCTAGTGCAG | 3650 fluorescence intensity (a.u.)

Row | Sequence | binding signal
23 | ATCGTCGCGGGGCCGCCGACGGCGCGCGGTGTGGCCGACGCGGAGTCACCTAGTGCAG | 6480 fluorescence intensity (a.u.)
24 | ATCAAAGAGGATTCTGTATTGTATTGGCAACAACCGAAAACGGAGTCACCTAGTGCAG | 13800 fluorescence intensity (a.u.)
25 | TTACAAACAACGCCTTGCATGATTGCATCATCGCCCTAAACGGAGTCACCTAGTGCAG | 4300 fluorescence intensity (a.u.)
26 | GAATCCATCGACACGTTTCTTTCGTCAGAACAGTGTCCGTCGGAGTCACCTAGTGCAG | 3420 fluorescence intensity (a.u.)
27 | AATTGTTTACTGATCTTTGCGTTAATGATGATTGTGCCCTCGGAGTCACCTAGTGCAG | 3160 fluorescence intensity (a.u.)
28 | CAAATACTACATCACACAGGTCAGCAGAAATTTCACTCTTCGGAGTCACCTAGTGCAG | 4100 fluorescence intensity (a.u.)
29 | CTAAAACAGGCGAGTAGGATATACTACCTTCAATTATATTCGGAGTCACCTAGTGCAG | 40600 fluorescence intensity (a.u.)
30 | GATGTGCGATAGCAGAATGGTGCTAAGTGAGTCACATCGTCGGAGTCACCTAGTGCAG | 3970 fluorescence intensity (a.u.)
31 | CCCTTACACCGCCCTGTGAACAGTCACTGACAATCCTGGCCGGAGTCACCTAGTGCAG | 4330 fluorescence intensity (a.u.)
32 | GCCGCCGCTCCCTCCCAATGACCCGCCGGATCTCCTAGTGCGGAGTCACCTAGTGCAG | 3160 fluorescence intensity (a.u.)
33 | TGATTTTGTTTTAATACATGCAATCTTTCGATCCAATGGCCGGAGTCACCTAGTGCAG | 24000 fluorescence intensity (a.u.)
34 | TCCAAAATATTAGCATGGCACAGATTGGCACTACCCTTGTCGGAGTCACCTAGTGCAG | 3280 fluorescence intensity (a.u.)
35 | TTATAACACAAAACACATATGAAGCGCACTCTACCACGCACGGAGTCACCTAGTGCAG | 32200 fluorescence intensity (a.u.)
36 | CAGAAGGATATATGTTTTATAATTTATTCAAATACTAGATCGGAGTCACCTAGTGCAG | 41400 fluorescence intensity (a.u.)
37 | TGCAGATGGTGCTGTGAAAGCTCTTGAACAGCAGGAAGGTCGGAGTCACCTAGTGCAG | 43400 fluorescence intensity (a.u.)
38 | TTCTTCGAGGACCACATGCGTGAGTGGATGACGGAGTTCCCGGAGTCACCTAGTGCAG | 3950 fluorescence intensity (a.u.)
39 | CCTGCAGCCAGGTCCTCGTATCATAGATGACGACGACTTCCGGAGTCACCTAGTGCAG | 4660 fluorescence intensity (a.u.)
40 | ACACATGGAACTTGTGCCATATATCTGTAGGTGTGAAAATCGGAGTCACCTAGTGCAG | 41300 fluorescence intensity (a.u.)
41 | AAACAGAGGGGAAGAGAGAGGATCGTCGTCGACGATGATGCGGAGTCACCTAGTGCAG | 3200 fluorescence intensity (a.u.)
42 | TCTTGATGATGTGGAGTTTATGGAAACTATGTCTAGTGTTCGGAGTCACCTAGTGCAG | 7560 fluorescence intensity (a.u.)
43 | AGACACTTTTGCAGGGATTGCTCAGACTTAGTTTCAGAGTCGGAGTCACCTAGTGCAG | 3940 fluorescence intensity (a.u.)
